Screening results (PubChem)
Marburg entry inh: qHTS for inhibitors of binding or entry into cells for Marburg Virus | Marburg virus pseudotyped entry inhibition, cell reporter | Potency, µM (series often up to 37.8 µM), for inactives: at the highest dose activity change, negative = inhibition, actives largely listed as inhibitors | 1.8% of 300,000 active | AID 540276, 2011; calls by dose curve; tested in HEK293 cells; further: potency means the concentration at half of the fitted maximal effect; on the % scale 0 is the no-effect control and ±100 the full control effect
Shiga toxin inh: A qHTS for Small Molecule Inhibitors of Shiga Toxin; Vero cells, Shiga toxin protein synthesis inhibition reporter; inhibition, % at 38.7 µM; 9.2% of 290,000 active; in the data active means inhibition mostly above about 28%, no sharp cut-off; inactive means mostly below about 43%; further: 0% is about no effect
CHX counter: Cycloheximide Counterscreen for Small Molecule Inhibitors of Shiga Toxin; cell reporter, cycloheximide protein synthesis inhibition counterscreen; max response, %; 12% of 300,000 active; in the data active means max response mostly above about 13%, no sharp cut-off; inactive means mostly below about 14%; further: read at 38.3 µM for the half of the compounds with a filed dose; 0% is about no effect
AMA1-RON2 inh: qHTS for Inhibitors of AMA1-RON; Towards Development of Antimalarial Drug Lead: Primary Screen; Plasmodium falciparum AMA1 (3D7) - RON2 peptide interaction; AlphaScreen AMA1-biotinylated RON2 peptide binding; Potency, µM (top dose mostly 58.2 µM), for inactives: top-dose activity change, negative = inhibition, usual class: inhibitors; 0.2% of 360,000 active; active means well fitted inhibition curve with a large enough effect; inconclusive means small, poorly fitted or top-dose-only effect; inactive means no such curve, though single readings can be large or run the other way;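 further: potency means the concentration at half of the fitted maximal effect; 0% = vehicle wells and -100% = peptide control; nearly all actives have a fitted effect of over 45% in size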
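AMA1 (3D7) with his tag at 25 nM final met compounds first, then biotinylated RON2 peptide at 25 nM; detection used donor plus acceptor beads, 10 µg/mL apiece, read by AlphaScreen after 30 min at room temperature.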
Lassa entry inh: qHTS for Inhibitors of binding or entry into cells for Lassa Virus. Lassa virus pseudotype entry inhibition, cell reporter. Potency, µM (doses to about 37.9 µM), without a hit: at the highest dose activity change, negative = inhibition, hits mostly inhibitors. 1.2% of 300,000 active. AID 540256, 2011; calls by dose curve; tested in HEK293 cells; further: potency means the concentration at half of the fitted maximal effect; on the % scale 0 is the no-effect control and ±100 the full control effect; nearly all actives have a fitted effect of over 50% in size
* = called active by the depositor; ? = inconclusive; nt = no result shown; + = active, no number; ! = a repeat was not active; [ ] = dose if it differs, or a comment. This is one part of a sample in which hits are shown more often than they occur.

SMILES	Marburg entry inh	Shiga toxin inh	CHX counter	AMA1-RON2 inh	Lassa entry inh
O=C(NNC(=S)Nc1ccc(Cl)cc1)c1cccs1	7.5%	99.9*	38.3*	100.2%	-11.3%
Cn1c(=O)n(C)c2cc(NS(=O)(=O)c3ccc(F)cc3)c(NCc3ccccc3)cc21	16.0%[46.1 µM]	nt	nt	nt	-3.2%[46.1 µM]
CCN(C[C@H]1N[C@@](CC)(C(=O)OC)[C@H]2C(=O)N(C)C(=O)[C@@H]12)S(=O)(=O)c1ccc(OC(F)(F)F)cc1	nt	nt	nt	1.8%	nt
Cc1ccc(NC(=O)COc2ccccc2[N+](=O)[O-])nc1	?	56.2*	13.8	13.1%	?
C/C(=N\NC(=O)CC1(C)OCCO1)c1cccs1	5.7%	16.1	0.8	-6.1%	10.3%
Cc1cnc(NC(=O)CSc2nc3ccccc3s2)s1	-3.5%	-0.4	14.6	11.0%	-9.2%
CN(C)c1cccc(C(=O)NNC(=S)NC2CC3CCC2C3)c1 (stereo not given)	?	55.6*	31.5*	38.6%	-2.5%
C=CCOC(=O)COc1ccc2c(C)c(CC)c(=O)oc2c1	-2.1%	-4.7	-2.2	29.3%	17.6%
CCc1noc(C)c1C(=O)N(C)CC(=O)Nc1ccc(Br)cc1C	0.6%	nt	nt	-15.4%	5.9%
Cc1nn(-c2ccccc2)c(C)c1/C=N/n1c(-c2ccccc2Br)n[nH]c1=S	?	14.8	9.5	57.2%	12.6µM*
CCN(Cc1ccccc1)S(=O)(=O)c1cc(C(=O)NC(C)C2CC3CCC2C3)ccc1OC (stereo not given)	?	-2.6	8.1	14.1%[11.6 µM]	3.16µM*
Nc1c(-c2ccccc2)n[nH]c1-c1ccccc1	-3.8%	78.3*	31.2*	-9.4%	77.2%[14.3 µM]
COc1ccc(-c2nnc3sc(COc4ccc(C)cc4)nn23)cc1	-0.7%	16.2	-5.4	-7.1%	12.6µM*
CC(C)c1ccc(C(C(=O)NC2CCCCC2)N(C(=O)c2csnn2)C2CC2)cc1 (stereo not given)	6.31µM*	-7.1	-6.1	-4.1%	-1.3%[46.1 µM]
COc1ccc(CNC(=O)c2cc3cc4cc(OC)ccc4nc3o2)cc1	?	nt	nt	nt	5.6%[46.1 µM]
CCc1nnc(NS(=O)(=O)c2ccc(NC(=O)/C=C/c3ccc(OC)cc3OC)cc2)s1	15.9%	20.8	-4.8	0.0%	2.5%
Brc1ccc(/C=N/Nc2nc3ccccc3o2)cc1	nt	57.3*	41.5*	41.7%	nt
O=C(CSc1nc(-c2ccccc2)cs1)NCc1ccco1	?	43.8*	22.4*	4.6%	3.1%
Cc1ccc(C(=O)/C=C\C(=O)c2ccc(C)cc2)cc1	25.6%	4.8	-1.8	1.8%	-9.1%
COc1ccc(C(=O)NNC(=O)c2cc3ccccc3cc2O)cc1	nt	nt	nt	53.3%	nt
O=c1c2c3c(sc2nc2n1CCCC2)CCC3	2.5%	-7.4	3.2	7.7%	-9.8%
CCc1ccc(NC(=O)CCC(=O)Nc2nnc(C(F)(F)F)s2)cc1	2.3%[46.1 µM]	4.2	-2.6	10.6%	10.2%[46.1 µM]
CCCCC(=O)Nc1ccc2c(c1)nc1n2CCOC1	-2.3%	89.4*	19.8*	-8.7%	3.9%
CCCCOc1cccc(-c2nnc(N)s2)c1	13.0%	17.2	24.9*	10.7%	-1.4%
Cc1ccccc1CNC(=O)c1ccc(CN2CC(=O)N3CCCCC3C2=O)cc1 (stereo not given)	nt	nt	nt	nt	14.3%[46.1 µM]
SMILES	Marburg entry inh	Shiga toxin inh	CHX counter	AMA1-RON2 inh	Lassa entry inh
O=C(NC1CCCCCC1)C(=S)NC1CCCCC1	-4.8%[46.1 µM]	17.9	10.3	8.8%	?
Cc1ccc(N2CC(C(=O)Nc3ccccc3OC(F)F)CC2=O)cc1 (stereo not given)	nt	nt	nt	13.7%	nt
Cc1ccc(S(=O)(=O)NCC2CCC(C(=O)NCCCN3CCCC3=O)CC2)cc1 (stereo not given)	-0.2%[46.1 µM]	-5.0	-9.4	-12.4%	-2.7%[46.1 µM]
CCn1c(C)cc(/C=C2/SC(=O)N(C(C)C(=O)OC)C2=O)c1C (stereo not given)	?	106.3*	48.3*	-20.7%	?
Nc1nonc1-c1noc(CCCCCN2C(=O)c3ccccc3C2=O)n1	-19.2%[46.1 µM]	148.0*	74.9*	10.6%	3.8%
COc1ccc(OCc2cc(C(=O)NCC3CCCCO3)no2)c(Cl)c1 (stereo not given)	nt	73.5*	45.8*	0.0%	nt
Cc1cccc(-c2nnc(N)s2)c1	9.4%	21.2	7.2	3.1%	20.0%
CN1CCc2c(sc3nc(NCCO)n(-c4cccc(Cl)c4)c(=O)c23)C1	nt	-7.3	-2.6	-6.8%	nt
O=C(Nc1cccs1)Nc1cccnc1Cl	-2.3%[46.1 µM]	58.9*	60.4*	-1.3%	-8.0%[46.1 µM]
CCCn1nnnc1COc1ccc(C(N)=O)cc1	nt	-5.9	-4.9	1.1%	nt
Cc1nn(C2CCS(=O)(=O)C2)c(C)c1CN(C)C(=O)c1ccc(F)cc1 (stereo not given)	nt	nt	nt	-1.1%	nt
O=C(OCc1ccc(Cl)c(Cl)c1)c1ccccn1	-12.3%	20.2	13.3	4.6%	?
O=C(NC1CC1)c1sc2cc([N+](=O)[O-])ccc2c1Cl	-3.3%	18.0	26.9*	-1.0%	3.5%
Cc1ccc(NC(=O)c2cc3c(s2)CCCC3)cc1	15.4%[46.1 µM]	103.6*	54.0*	-21.5%	?
Cn1c(=O)c(C(=O)CN2CCc3ccccc32)c(N)n(Cc2ccccc2)c1=O	-2.9%	-10.1	-1.2	-5.6%	?
O=C(Nc1ccc(N2CCCC2)cc1)c1ccc2ccccc2c1	-7.2%	+	48.9*	-5.1%	0.1%
O=S(=O)(CCSc1ccccn1)c1nc2ccccc2s1	?	-1.8	19.6*	21.2%	-26.1%
Cc1nc2ccc(C(=O)Nc3ccc4nc[nH]c4c3)cc2[nH]1	?	-8.1	5.4	0.7%	?
O=[N+]([O-])c1ccc(S(=O)(=O)N2CCN=C2SCc2ccc(F)cc2)cc1	nt	-11.7	16.7	-2.3%	nt
CCOC(=O)c1c(CN2CCN(CCO)CC2)n(C)c2cc(Br)c(OC)cc12	8.2µM*!	-13.3	-4.7	-6.6%	?
CCCCN(C)S(=O)(=O)c1ccc(C(=O)N(CCN(C)C)c2nc3ccc(C)cc3s2)cc1	nt	44.2*	19.8*	-1.1%	nt
Cc1csc(NC(=O)c2cc3c(s2)CCC3)n1	12.6µM*	86.2*	64.4*	25.9%	?
Cc1nc(NC(=O)CSc2nccn2C)sc1C(=O)N(C)C	5.2%	42.7*	21.1*	28.5%	12.4%
COc1ccc(NC(=O)C2(C)CCN2C2Cc3ccccc3C2)cc1OC (stereo not given)	nt	nt	nt	-23.7%	nt
O=C(N/N=C/c1cc(Br)cs1)c1ccc2c(c1)OCCO2	?	67.6*	37.0*	-7.5%	?
SMILES	Marburg entry inh	Shiga toxin inh	CHX counter	AMA1-RON2 inh	Lassa entry inh
Cc1ccccc1C(=O)c1cccn1CC(=O)NCc1ccc2c(c1)OCO2	13.3%	50.9	22.9*	1.8%	23.7%
Fc1cccc2sc(N3CCOCC3)nc12	?	51.8*	15.2*	-4.0%	?
O=C(N/N=C/C(Br)=C/c1ccccc1)C1CC1	-9.9%[46.1 µM]	56.3*	25.5*	11.9%	-8.2%
O=C(COc1ccccc1)Nc1nc2ccccc2[nH]1	?	65.0*	45.5*	37.0%	?
COc1ccc(C(=O)NCCC2=CCCCC2)cc1OC	?	74.5*	45.9*	4.1%	6.2%
CC1(C)Cc2c(cnn2-c2ccccc2)C(=O)/C1=N\NC(=O)c1ccccc1O	-10.5%	32.2	16.3*	-15.7%	-13.0%
Cc1ccc2nc(NC(=O)CCNS(=O)(=O)c3cccs3)sc2c1	1.2%	79.4*	25.7*	-9.5%	-22.4%
